High-throughput results deposited in PubChem BioAssay by Sanford-Burnham Center for Chemical Genomics.
In the library only some 31% were active in any assay of this set; here they are far more common.
CYP2C9 act = human CYP2C9 activators, primary screen, biochemical, luminescence; Cytochrome P450 2C9 (Homo sapiens), P11712; recombinant CYP2C9, luciferin-H conversion; active compounds read high; factor 1 = untreated enzyme, 0 = blocked; activation factor at 5 µM; 1.4% of 96,000 active;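 active = activation factor of 2 or more for CYP2C9 at a 5 µM dose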;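 note: 0 = sulfaphenazole-blocked wells and 1 = vehicle-only wells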
CYP2C9 inhib = blockers of cytochrome P450 2C9 activity – biochemical, luminescence, ADME assay, primary screen | P11712 | CYP2C9 Supersomes, luciferin-H conversion | inhibition, % at 5 µM | 20% of 96,000 active | AID 777, 2007;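 active = blocking of liver enzyme CYP2C9 beyond about 50% at 5 µM, limit read from the data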
CYP2C19 inhib = blockers of cytochrome P450 2C19 activity – biochemical, luminescence, ADME assay, primary screen. AID 778, 2007. CYP2C19 Supersomes, luciferin-H EGE luminescence, 30 min. inhibition, % at 5 µM. 21% of 96,000 active;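 active = CYP2C19 inhibition above a set limit at 5 µM in the primary screen, cut at about 50% in these data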;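 note: plate controls were negative control wells for no effect and 2.5 mM tranylcypromine positive control for full effect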
Target sequence (P33261 whole entry, looked up): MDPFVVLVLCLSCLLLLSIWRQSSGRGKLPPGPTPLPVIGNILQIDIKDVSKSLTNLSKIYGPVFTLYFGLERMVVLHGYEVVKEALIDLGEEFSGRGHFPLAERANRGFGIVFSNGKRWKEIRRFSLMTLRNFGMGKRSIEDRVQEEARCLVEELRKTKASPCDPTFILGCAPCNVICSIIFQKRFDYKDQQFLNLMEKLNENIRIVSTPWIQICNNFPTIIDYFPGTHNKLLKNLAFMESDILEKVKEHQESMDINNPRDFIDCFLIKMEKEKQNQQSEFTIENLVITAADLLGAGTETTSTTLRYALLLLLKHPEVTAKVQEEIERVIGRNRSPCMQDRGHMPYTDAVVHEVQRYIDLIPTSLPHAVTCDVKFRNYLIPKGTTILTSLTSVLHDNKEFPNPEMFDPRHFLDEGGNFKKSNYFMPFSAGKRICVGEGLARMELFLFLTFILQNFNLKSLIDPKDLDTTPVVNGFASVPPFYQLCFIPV
CYP2C19 act = human CYP2C19 activators, primary screen, biochemical, luminescence; recombinant CYP2C19, luciferin-H EGE luminescence; active compounds read high; 0 = fully inhibited enzyme, 1 = untreated enzyme; AID 1025, 2008; 96,000 tested, under 10 active; activation factor at 5 µM; Cytochrome P450 2C19 (Homo sapiens), P33261;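 active = activation factor of at least 2 at 5 µM in the primary screen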;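 note: 0 = wells with 2.5 mM tranylcypromine and 1 = vehicle-only wells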
An asterisk follows results filed as active.

SMILES	CYP2C9 act	CYP2C9 inhib	CYP2C19 inhib	CYP2C19 act
CCCCNCCCOc1cccc(Cl)c1Cl	1.3	-26.1	27.2	0.7
O=c1c2ccccc2cnn1-c1ccc(Cl)cc1	0.9	10.3	14.2	0.9
CCCCOc1ccccc1NC(=O)CC1SC(=NCC)N(CC)C1=O (configuration not stated)	1.1	-14.3	68.8*	0.3
Cc1c(C#N)c(SCC(N)=O)nc2c1CCCC2	1.1	-13.3	20.8	0.8
Cc1ccc2cc(C)c3nnc(SCC(=O)Nc4nc5c(s4)CCCC5)n3c2c1	0.4	61.4*	57.1*	0.4
Cc1cc(NCCO)nc(N2CCOCC2)n1	1	-2.4	-17.4	1.2
CN(C)C(CNC(=O)Nc1cccc(Cl)c1)c1cccnc1 (configuration not stated)	0.6	38.6	51.1*	0.5
CC1CCCCC1NC(=O)CSc1nnc(-c2ccccc2)n1N (configuration not stated)	0.4	56.1*	88.2*	0.1
COc1ccc(OC)c(C2C(C(=O)Nc3cccnc3)=C(C)NC3=C2C(=O)CCC3)c1 (configuration not stated)	0	98.2*	55.7*	0.4
CC1(C)NC(=O)N(CN2C(=O)NC(C)(C)C2=O)C1=O	0.9	8.2	2.5	1
CCCCCCn1c(SCC(C)C)nc2c1c(=O)[nH]c(=O)n2C	0.4	57.0*	35.3	0.6
NC(=O)COC(=O)c1ccc(Oc2ccccc2)cc1	0.6	44.3	55.4*	0.4
COc1ccc(C2CC(=O)c3cnc(Nc4cc(C)cc(C)c4)nc3C2)cc1 (configuration not stated)	0.8	22.6	18.2	0.8
O=C(c1ccc(F)cc1)C1CCN(C(=O)NCc2ccccc2)CC1	0.8	19.3	6.8	0.9
COc1cccc2c3c(c(=O)[nH]c12)CCC(C)(C)O3	0.7	30.0	45.0	0.6
COc1ccc2nc(NC(=S)N(C)C)sc2c1	0.1	93.9*	99.0*	0
COc1cc(NC(=O)CSc2nc(C)cs2)cc(OC)c1	0.5	52.5*	95.8*	0
O=C(Nc1c(F)c(F)c(F)c(F)c1F)C1CCCCC1	0.9	14.4	16.2	0.8
COc1ccc(/C(N)=N/OC(=O)c2ccc3c(c2)OCO3)cc1OC	1.2	-18.7	21.5	0.8
O=C1C=C(NC2CC2)C2(CCCCC2)O1	0.9	5.1	6.0	0.9
CC(=O)CCc1ccc(OCCCCn2cncn2)cc1	0.8	24.4	46.6	0.5
CCOC(=O)N1CCC(N2C(=O)c3ccccc3C2Nc2cc(Cl)c(OC)cc2OC)CC1 (configuration not stated)	0.4	60.4*	30.0	0.7
O=C1N=C(N2CCN(c3cccc4ccccc34)CC2)S/C1=C/c1cccs1	1.1	-5.9	54.2*	0.5
COc1cccc(C2C(C#N)=C(N)OC3=C2C(=O)CC(c2ccco2)C3)c1OCc1ccc(F)cc1 (configuration not stated)	0.1	89.3*	79.5*	0.2
Nc1c(C(=O)NCc2cccnc2)sc(=S)n1-c1ccccc1	0.9	8.2	31.4	0.7
SMILES	CYP2C9 act	CYP2C9 inhib	CYP2C19 inhib	CYP2C19 act
CC(C)(C)NS(=O)(=O)c1ccc(NC(=O)C(Sc2ccccc2)c2ccccc2)cc1 (configuration not stated)	0.4	63.0*	15.3	0.8
Cc1nc2c([nH]c3ccc(Br)cc32)s1	1.1	-10.2	2.3	1
CCOC(=O)Cc1nnc2c(Nc3ccc(Cl)cc3)nc3nonc3n12	0.8	15.9	1.5	1
N#Cc1cccc(NC(=O)CCn2ccnc2)c1	0.1	87.0*	95.4*	0
Cc1cc(C)n(S(=O)(=O)c2ccc(Cl)c(Cl)c2Cl)n1	1.7	-73.0	68.6*	0.3
CCOc1cc(C(=O)OCC(=O)c2c(C)[nH]c3ccccc23)ccc1OCC(=O)N1CCOCC1	0.6	44.4	37.0	0.6
Cn1c(=O)oc2cc(S(=O)(=O)N3CCCC(C(=O)NCc4cccs4)C3)ccc21 (configuration not stated)	0.7	27.4	24.2	0.8
CCCCC1CC(CSC(=N)N)OC1=O (configuration not stated)	1.2	-16.0	-2.3	1
COC(=O)C1=C(C)N(CC2CCCO2)C(=O)/C1=C\c1ccc(O)cc1 (configuration not stated)	0.4	62.7*	50.0*	0.5
O=C1C2ON(c3ccccc3)C(c3ccncc3)C2C(=O)N1c1ccccc1 (configuration not stated)	0.1	86.0*	99.5*	0
Cc1nn(C)c(=O)n1-c1ccc(Oc2ccccc2)cc1	0.1	91.4*	22.4	0.8
CC(C)C(NS(=O)(=O)c1cccs1)C(=O)NCc1ccc2c(c1)OCO2 (configuration not stated)	0.2	83.6*	93.5*	0.1
Nc1c(-c2ccccc2)cnn1-c1ccc(C(=O)O)cc1	1	-0.6	-1.6	1
O=C(CCNS(=O)(=O)c1cccs1)NCc1cccs1	0.8	17.5	47.3	0.5
CC(C)N1CC(O)=C(c2nc3ccccc3[nH]2)C1=N	1	-1.5	54.5*	0.5
CCn1c(=O)n(CC(=O)NCc2ccccc2OC)c(=O)c2ccccc21	1.4	-44.5	53.8*	0.5
Cc1ccc(-n2ncc3c(=O)n(CC#N)cnc32)cc1C	0.8	18.4	19.8	0.8
COc1ccccc1NC(=O)N1CCN(c2ncccn2)CC1	2.4*	-141.1	41.8	0.6
Cc1ccc(C(=O)C(OC(=O)COc2ccccc2C)c2ccccc2)cc1 (configuration not stated)	0.6	39.4	49.3	0.5
CC(C)(C)OC(=O)N[C@@H](Cc1ccccc1)c1nnc(S(=O)(=O)Cc2ccccc2)o1	0.6	43.5	45.6	0.5
c1ccc(-n2nnnc2Oc2ccc(-n3ccnc3)cc2)cc1	0	98.9*	100.4*	0
O=C(c1cc(F)c(F)cc1Cl)N1CCOCC1	1.1	-9.9	-20.6	1.2
CCN(CC)C(=O)CSc1nc2ccccc2c(=O)n1CC	0.7	30.8	15.3	0.8
CCOC(=O)C1CCN(C(=O)C2CCN(S(=O)(=O)c3cc(Cl)ccc3Cl)CC2)CC1	2.4*	-135.0	14.7	0.9
Cc1cc(C)cc(N2C(=O)CC(n3ccnc3)C2=O)c1 (configuration not stated)	1	0.7	34.5	0.7
COc1ccc(CN2C(=O)C(O)(CC(=O)c3c(C)n[nH]c3C)c3ccccc32)cc1OC (configuration not stated)	0.9	7.3	20.5	0.8
O=C(CSc1nnc(C23CC4CC(CC(C4)C2)C3)o1)Nc1ccc(N2CCOCC2)c(Cl)c1	0.9	7.2	-3.7	1
